Screening data from PubChem.
Rows were chosen to be rich in hits. Some 12% of all compounds tested hit in one or more screens of this group.
SARS PLP yeast: inhibitors of SARS-CoV papain-like protease in yeast. S. cerevisiae expressing SARS-CoV PLpro, growth rescue. Potency, µM (highest dose often 32.9 µM), inactives show top-dose activity, positive = growth rescue, usual class: activators. 330,000 tested, 0.19% active. AID 485353; calls by dose curve; also: 0% is about no effect; nearly all actives have a fitted effect of over 55% in size
Pf growth 96h: P. falciparum growth inhibition at 96 hour, primary screen for plastid delayed-death inhibitors; 320,000 tested, 6.9% active; P. falciparum luciferase reporter growth, 96 h; Potency, µM (top dose mostly 28.7 µM), for inactives: at the highest dose activity change, negative = inhibition, hits mostly inhibitors; also: % is scaled to controls: 0 for no effect and ±100 for the full control effect
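Readout is luminescence from an integrated firefly luciferase in P. falciparum. Red cells, 2% hematocrit and 0.05% parasitemia final, were cultured with compound through two parasite generations (96 hours) at 37 C, 5% CO2.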
Pf growth 48h: inhibits P. falciparum growth in the first generation, 48 h; P. falciparum luciferase growth in erythrocytes, 48 h; Potency, µM (series often up to 28.7 µM), for the others: at the highest dose activity change, negative = inhibition, most hits filed as inhibitors; 310,000 tested, 5.9% active; AID 504832; also: % is scaled to controls: 0 for no effect and ±100 for the full control effect
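Cell-based growth assay: transgenic P. falciparum expressing firefly luciferase, cultured in red cells within RPMI 1640 containing 0.5% w/v Albumax, 24 mM bicarbonate and gentamycin. A drop in luciferase activity indicates inhibition.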
AmpC inh detg: blocks E. coli AmpC beta-lactamase in detergent assay; Potency, µM (series often up to 114 µM), for inactives: at the highest dose activity change, negative = inhibition, usual class: inhibitors; 370,000 tested, 0.041% active; AID 485294; AmpC hydrolysis of nitrocefin, absorbance 480 nm, 0.01% Triton;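 also: 0% = no-compound wells and -100% = no-enzyme wells; nearly all actives have a fitted effect of over 25% in size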
Target sequence (P00811 whole entry, looked up): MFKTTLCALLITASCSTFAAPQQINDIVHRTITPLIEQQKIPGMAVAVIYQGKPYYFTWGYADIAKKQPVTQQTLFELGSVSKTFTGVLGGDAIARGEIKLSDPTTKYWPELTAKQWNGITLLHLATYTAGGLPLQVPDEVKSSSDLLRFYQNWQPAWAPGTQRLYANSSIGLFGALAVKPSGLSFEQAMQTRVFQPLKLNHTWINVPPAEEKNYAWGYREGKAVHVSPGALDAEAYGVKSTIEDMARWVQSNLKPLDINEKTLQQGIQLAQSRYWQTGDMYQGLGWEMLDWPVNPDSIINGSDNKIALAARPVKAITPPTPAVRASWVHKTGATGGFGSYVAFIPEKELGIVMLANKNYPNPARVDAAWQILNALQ
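20 mM phosphate pH 7.0 + 0.01% (detergent screen) or 0.0001% Triton X-100; 5.3 nM AmpC reagent; cpd preinc 15 min RT; nitrocefin (800 uM stock) to start; A480 q20 s × 4 min; Activity was normalised to no-enzyme and no-compound control wells.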
Sm TGR inh: blocks Schistosoma mansoni thioredoxin glutathione reductase. Q962Y6. purified TGR, DTNB reduction, TNB absorbance 405 nm. Potency, µM (highest dose often 114 µM), for inactives: at the highest dose activity change, negative = inhibition, actives largely listed as inhibitors. 360,000 tested, 3% active; also: % is scaled to controls: 0 for no effect and ±100 for the full control effect; nearly all actives have a fitted effect of over 60% in size
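TGR 20 nM + NADPH 100 uM (dispensed conc.), cpd preinc 15 min RT; start with NADPH (500 uM addition) then DTNB (15 mM addition). Kinetic TNB absorbance, 405 nm filter. Four-parameter Hill fit across titration.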
AmpC inh no detg: AmpC beta-lactamase inhibition without detergent | 330,000 tested, 0.52% active | Potency, µM (titrated, usually from 57.1 µM), inactives show top-dose activity change, negative = inhibition, hits mostly inhibitors | AID 485341 | P00811 | AmpC nitrocefin hydrolysis, absorbance 480 nm, 0.0001% Triton;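 also: plate controls were no compound for no effect and no enzyme for full effect; nearly all actives have a fitted effect of over 20% in size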
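AmpC (5.3 nM in the dispensed reagent) in 20 mM phosphate pH 7.0 with 0.01% (detergent screen) or 0.0001% Triton X-100 was preincubated with compounds for 15 min at room temperature. Nitrocefin was then added from an 800 uM solution, and hydrolysis was followed at 480 nm.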
An asterisk follows results filed as active; ? = inconclusive; . = not tested or not shown. Unless noted, calls follow the shape of the dose curve; as a rule, active = well fitted curve in the direction sought with a large enough effect; inconclusive = small, poorly fitted or top-dose-only effect, or another doubt; inactive = no such curve, though single readings can be large; an effect the other way counts as inactive or inconclusive. Potency is read from the fitted curve at half-maximal effect.

SMILES	SARS PLP yeast	Pf growth 96h	Pf growth 48h	AmpC inh detg	Sm TGR inh	AmpC inh no detg
Cc1cc(C(=O)NC2CCCc3c2cnn3-c2cccc(C)c2C)n(C)n1 (stereo not drawn)	-2%	0%	-29%	-2%	-2%	94%
Cc1nnc(NC(=O)CSc2nnc(Cc3cccn3C)n2C)s1	10%	-2%	18%	5%	?	32µM*
CC1CCN(C(=O)CSc2ccc(-c3ccccc3)nn2)CC1	-7%	23%	-12%	-8%	20µM*	1%
Cc1ccc(S(=O)(=O)N2CCC(C(=O)Nc3ccc(C(C)C)cc3)CC2)cc1	-1%	?	?	-10%	1%	-28%
CCOc1ccc(Nc2nnc(Cc3ccc(OC)cc3)c(=O)[nH]2)cc1	-3%	0%	-12%	9%	10%	-4%
C=CC(=O)Nc1sc2c(c1C(N)=O)CCCC2	1%	40%	?	?	40µM*	-16%
Cc1ccc(C2CC(=O)N3CN(Cc4ccco4)CSC3=C2C#N)cc1 (stereo not drawn)	6%	?	?	?	0%	-40%
Cc1cc(C(C)(C)C)oc1C(=O)N(CC(=O)NC1CCCC1)c1cccc(C(F)(F)F)c1	-9%	12µM*	9.3µM*	11%	-13%	2%
Cc1ccc(NC(=S)NC(=O)C2CC2)cc1Cl	?	9.3µM*	-26%	-11%	?	-27%
Cc1cccc(NC(=O)COC(=O)c2cccc3c2C(=O)c2ccccc2C3=O)c1C	1%	10µM*	-25%	?	-8%	-33%
O=c1[nH]c(C2CCN(S(=O)(=O)c3ccc(C(F)(F)F)cc3)CC2)nc2c1nnn2Cc1ccc(F)cc1	1%	38%	12µM*	7%	2%	-5%
CCn1cc2nc(SCC(=O)Nc3ccc(F)cc3F)n(Cc3ccccc3)c(=O)c2n1	14%	13µM*	?	-1%	-3%	39%
COC(=O)C(NS(C)(=O)=O)(c1c(C)[nH]c2ccccc12)C(F)(F)F (stereo not drawn)	2%	4%	26%	-1%	-24%	-18%
CC(/C=C/c1ccco1)=N\NC(=O)c1cccc(Cl)c1	7%	?	?	-5%	-34%	-32%
COc1ccc(-c2csc(N(CC3CCCO3)C(=O)c3ccco3)n2)cc1 (stereo not drawn)	3%	?	?	-8%	-4%	5%
COc1ccc(-c2cc(C(F)(F)F)n3nc(C(=O)Nc4sc5c(c4C#N)CCC(C)C5)cc3n2)cc1OC (stereo not drawn)	.	.	.	-1%	2%	.
O=C(CSC1=Nc2ccccc2N=C(c2ccc(F)cc2)C1)NCc1ccccc1Cl	.	.	.	19%	11%	.
COc1ccc(N=C2SC(C(=O)Nc3ccc(C(=O)O)cc3)CC(=O)N2Cc2cccs2)cc1 (stereo not drawn)	0%	7.4µM*	?	4%	-3%	-38%
CCc1ccccc1NC(=O)C1(C)Cc2ccccc2C(=O)O1 (stereo not drawn)	.	.	.	-7%	-4%	.
CCOc1ccc(-c2cc(C(=O)Nc3ccc4c(c3)OCCO4)c3ccccc3n2)cc1	0%	31%	108%	-1%	-16%	-28%
O=C(CCS(=O)(=O)c1ccc2c(c1)NC(=O)CO2)NCCc1ccccc1	-1%	-25%	12%	-3%	5%	-23%
Cc1cccc(C(=O)O/N=C(\N)c2ccc(Br)cc2)c1	-22%	?	.	-2%	-24%	-28%
CCCOc1ccccc1OCC(=O)N1CCN(S(=O)(=O)c2ccc(Cl)cc2)CC1	-5%	?	?	-1%	-30%	34%
Cc1ccc(S(=O)(=O)N(C)c2ccc(OCC(=O)NCC3(N(C)C)CCCCC3)cc2)cc1	-14%	9.3µM*	9.3µM*	1%	-4%	81%
Cn1c(=O)c2c(nc(CN3CCN(Cc4ccccc4)CC3)n2Cc2cccc(Cl)c2)n(C)c1=O	-2%	1.2µM*	2.1µM*	2%	-1%	240%
SMILES	SARS PLP yeast	Pf growth 96h	Pf growth 48h	AmpC inh detg	Sm TGR inh	AmpC inh no detg
Cn1cccc1Cc1nnc(SCC(=O)NC2CCCC2)n1CCc1ccccc1	-3%	8.3µM*	.	-13%	-23%	75%
CCOc1ccc(C(=O)Nc2cnn(Cc3ccc(Cl)c(Cl)c3)c2)cc1	-3%	?	-3%	-1%	-18%	-34%
Cc1ccc(/C=N/N=C2\SCC(=O)N2CC2CC2)cc1	-1%	87%	-5%	-5%	-6%	-24%
Cc1oc2ccccc2c1CC(=O)NCCCN(C)C	-1%	5%	2.1µM*	-1%	-21%	-6%
Oc1cccc(-c2nc3c4c(ncn3n2)-c2ccccc2CC42CCCC2)c1	-40%	9.3µM*	12µM*	8%	7%	-45%
O=C(Nc1ccncc1)c1ccc(Cl)c(Cl)c1	-9%	2.9µM*	?	-5%	-1%	-45%
COc1cccc(-c2nnc(SCC(=O)Nc3cc(C)on3)o2)c1	0%	.	0%	?	-31%	1%
O=C(CSc1nc2ccccc2nc1N1CCOCC1)N1CCN(c2ccccc2)CC1	2%	?	9.3µM*	-14%	3%	109%
Cc1nc2nc(CNC(=O)c3cccc(F)c3)nn2c(C)c1CCC(=O)Nc1cccc(Cl)c1	.	.	.	16%	1%	.
CCc1c(C)nc(SCC(=O)N2CCN(c3ccccc3)CC2)[nH]c1=O	2%	0%	27%	0%	20%	-19%
CCOC(=O)COc1nc(OC)nc(N2CCOCC2)n1	-1%	2.6µM*	-8%	-7%	-11%	-8%
Cc1cc(C)cc(NC(=O)Cn2c(=O)n(C(C)C)c(=O)c3oc4ccccc4c32)c1	.	.	.	-4%	2%	.
Cc1cc(C)c(S(=O)(=O)/N=C2\C=C(Nc3ccc(C(=O)O)cc3)C(=O)c3ccccc32)c(C)c1	-12%	18%	9.3µM*	-12%	?	13µM*
Cc1ccc(S(=O)(=O)NCc2ccccn2)c(C)c1C	6%	14%	19%	1%	?	-8%
CCCCC(CC)C(=O)Nc1cc(C(=O)NCCC)ccc1N1CCC2(CC1)CC(c1ccccc1)=NO2 (stereo not drawn)	6%	1.5µM*	-38%	-11%	9%	11%
C=CCNC(=S)Nc1cccc2ccccc12	5%	1%	6%	7%	-6%	-14%
COc1cc(-c2cc(C(=O)Nc3cc(S(=O)(=O)N4CCOCC4)ccc3C)c3ccccc3n2)cc(OC)c1OC	3%	1µM*	2.9µM*	-23%	-3%	142%
CCOC(=O)N1CC=C2C(C#N)=C(N)C(C#N)(C#N)[C@H](c3ccc(OCC)c(OCC)c3)[C@H]2C1	0%	8%	5.2µM*	4%	-31%	-9%
